PubChem BioAssay AID1814 (Broad Institute, 2009)
Hit rate of the full screen: of about 300,000 compounds, about 22,000 (7.3%) were called active. Another 2% or so got no clear call; they are omitted. This is one part of a sample in which actives are shown more often than they occur. Values without a mark were called inactive. Rule as the data show it: active = activity score below about -60%; inconclusive = mostly about -28% to -61%; inactive = positive scores.

Assay: Activators working through SNCA 5'UTR binding (MLPCN) (AID 1814)
Conditions: alpha-synuclein 5'UTR reporter, activators screen; active compounds read low; tested at 7.5 µM

Row | Structure (SMILES) | activity score
1 | Cc1ccc(-n2ncc3c(Nc4cccc(C(=O)O)c4)ncnc32)cc1 | -200% (active)
2 | Cc1cc(Cl)ccc1OCc1nc(-c2ccncc2)no1 | -162% (active)
3 | Cc1ccoc1C(=O)Nc1cccc(Oc2ccccc2)c1 | -137% (active)
4 | Cc1ccc(-n2nc3ccc(NC(=O)/C=C/c4ccco4)cc3n2)cc1C | -154% (active)
5 | Cc1cc2oc3ccc(NCCC4CCCN4C)cc3c(=O)c2cc1C (stereo not given) | -102% (active)
6 | O=C(c1ccc(CSc2ccccc2)cc1)N1CCCCCC1 | -99.5% (active)
7 | CC1CCCC(NC(=O)c2cccc(N3CCCC3=O)c2)C1C (stereo not given) | -74.5% (active)
8 | Cc1ccc(Nc2nc(-c3ccc(O)cc3O)cs2)nc1 | -189% (active)
9 | COc1cc(/C=C2/C(=O)ON=C2C)ccc1OCc1cccc(F)c1 | -149% (active)
10 | COc1ccc(C(=O)Nc2ccc(CN3CCOCC3)cc2)cc1 | -86.6% (active)
11 | CCN(CC)c1ccc(C(=O)OCC(=O)c2ccco2)cc1 | -179% (active)
12 | O=C(Nc1ncc([N+](=O)[O-])s1)C1COc2ccccc2O1 (stereo not given) | -93.3% (active)
13 | CC(C)c1ccc(NC(=S)NC2CC3C=CC2C3)cc1 (stereo not given) | -134% (active)
14 | OC(COc1ccc2ccccc2c1)CN1CCOCC1 (stereo not given) | -72.5% (active)
15 | CC(C)(C)C1CCc2c(sc3nc(SCC(N)=O)nc(N)c23)C1 (stereo not given) | -196% (active)
16 | COc1ccc(C(C#N)Nc2ccc(C)cc2)cc1 (stereo not given) | -61.8% (active)
17 | O=C(c1cc(-c2cccs2)on1)N1CCCCC1 | -73.9% (active)
18 | CC(=O)Nc1cccc(-c2csc(Nc3cccc(C)n3)n2)c1 | -234% (active)
19 | COc1ccc(NC(=O)c2sccc2SCC#N)cc1 | -77.3% (active)
20 | S=C(NCCC1=CCCCC1)Nc1ccccc1 | -122% (active)
21 | O=C(Nc1ccc(F)cc1)c1cc2c(s1)CCCC2 | -165% (active)
22 | COc1ccc(Nc2nc(-c3ccccc3)cs2)cc1 | -137% (active)
23 | Oc1oc(-c2ccccc2Br)nc1/C=N/c1ccccn1 | -124% (active)
24 | COc1ccc(C(=O)Nc2cc(C)c(NC(=O)c3ccccc3OC)cn2)cc1 | -115% (active)
25 | C/C(=N\NC(=O)c1ccc2ccccc2c1)c1cccnc1 | -68.8% (active)
26 | CC(Sc1nc2cc(Cl)ccc2s1)C(=O)Nc1ccc2c(c1)OCO2 (stereo not given) | -117% (active)
27 | N#Cc1nc(Cc2ccccc2)oc1NCCc1ccccc1 | -147% (active)

Row | Structure (SMILES) | activity score
28 | Oc1ccccc1CNc1ncc(Br)cc1Br | -62.4% (active)
29 | C=CCN(C(=O)Nc1ccc2oc(C)nc2c1)c1ccccc1 | -65.8% (active)
30 | Cn1c(Nc2cccc(Cl)c2)nc2ccccc21 | -63.6% (active)
31 | CN(C)c1nc(N)nc(CSc2nnnn2-c2cccc3ccccc23)n1 | 68.9%
32 | C/C(=N\Nc1ncc(Cl)cc1Cl)c1cccs1 | -91.6% (active)
33 | Cc1c(NC(=O)c2cc(-c3ccc(Cl)s3)nc3ccccc23)c(=O)n(-c2ccccc2)n1C | -105% (active)
34 | CS(=O)(=O)Nc1ccc(C2=NN(S(C)(=O)=O)C(c3cccs3)C2)cc1 (stereo not given) | -69.5% (active)
35 | Cc1ccc(Oc2cnn(-c3ccccc3)c(=O)c2Br)cc1 | -78.5% (active)
36 | Cc1ccc(NC(=S)N2CCN(c3ncccn3)CC2)cc1C | -84.3% (active)
37 | CCCCCOc1ccc(CSC2=NCCN2)cc1[N+](=O)[O-] | -150% (active)
38 | COc1ccc(/C=C/C(=O)Nc2c(C)nn(C)c2C)cc1COc1ccc(Br)cc1 | 50.9%
39 | Oc1c(CN2CCN(c3ccc(F)cc3)CC2)cc(Cl)c2cccnc12 | 69.6%
40 | O=C(OCC(=O)c1c[nH]c2ccccc12)c1cccc(O)c1 | -220% (active)
41 | COc1cc(NC(=O)c2cccs2)ccc1NC(=O)c1ccccc1Cl | -62.1% (active)
42 | Cc1ccc(NC(=O)Nc2cccc(C(F)(F)F)c2)nc1 | -115% (active)
43 | CSCCC(NC(=O)c1ccco1)C(=O)Nc1cc(C)ccn1 (stereo not given) | -130% (active)
44 | CCOc1ccc(NS(=O)(=O)c2ccc(C)c(C(N)=O)c2)cc1 | -72.9% (active)
45 | COc1cccc2cc(C(N)=O)/c(=N\NC(=O)c3ccccc3)oc12 | -61.9% (active)
46 | O=C(NC1CCCCC1)c1ccc(-c2ccc(Cl)cc2)o1 | -150% (active)
47 | Brc1ccc(-c2nnc(-c3ccccc3)o2)o1 | -63.8% (active)
48 | COC(=O)c1ccc(CSc2ccc3nnc(-c4ccccc4)n3n2)o1 | 53.7%
49 | Nc1ccc(-c2nnc(-c3ccc(-c4ccccc4)cc3)o2)cc1 | -217% (active)
50 | Cc1ccc(-c2csc(NC(=O)c3cccs3)n2)cc1 | -239% (active)
51 | Nn1c(SCc2ccccc2)nnc1C1CCCCC1 | -110% (active)
52 | CCCCCC(=O)Nc1ccc2oc(-c3ccncc3)nc2c1 | -80.2% (active)
53 | COc1ccc(C(=O)Nc2ccc3c(c2)OCO3)cc1OC | -100% (active)
54 | CCN(CC)S(=O)(=O)c1ccc(-c2cn3ccc(C)cc3n2)cc1 | -169% (active)

Row | Structure (SMILES) | activity score
55 | CSc1ccc(/C=N/NC(=O)c2cccc(Cl)c2)cc1 | -142% (active)
56 | COc1ccc(OC)c(/C(C)=N\NC(=O)c2cc3cc(Cl)ccc3n2C)c1 | -215% (active)
57 | COc1ccc(C(CC(=O)c2ccccc2)S(=O)(=O)c2ccccc2)cc1 (stereo not given) | -120% (active)
58 | Cc1ccsc1C(=O)N/N=C/c1ccc([N+](=O)[O-])cc1 | -154% (active)
59 | C=CCn1c(SCC(N)=O)nnc1-c1cc2c(s1)CCC(CC)C2 (stereo not given) | -137% (active)
60 | Cc1cccc(C(=O)NC(=S)N(C)C2CCCCC2)c1 | -74.3% (active)
61 | CN(C(=O)CSc1nnnn1-c1ccccc1)C1CCCCC1 | -63.1% (active)
62 | CCC(=O)Oc1cccc(C(=O)Nc2ccc(-c3nnc(-c4ccco4)o3)cc2)c1 | -227% (active)
63 | COc1ccc(/C=C/C(=O)Nc2ccc(C34CC5CC(CC(O)(C5)C3)C4)cc2)cc1OC | 76.5%
64 | S=C(NCCc1ccccc1)N1CCCCC1 | -106% (active)
65 | Cc1cccc2cc3c(N)c(C(=O)N4CCCc5ccccc54)sc3nc12 | 85.2%
66 | CC(C)(C)c1ccc(/C=C2\SC(=O)N=C2N)cc1 | -78.7% (active)
67 | CCN(CC)C(=O)C(=O)Nc1cccc(Br)c1 | -75.5% (active)
68 | O=C(CC1Nc2ccccc2NC1=O)Nc1ccccc1 (stereo not given) | -128% (active)
69 | CC(C)C(=O)Nc1ccc2c(c1)oc1ccccc12 | -225% (active)
70 | CCN1/C(=C/C(=S)Nc2ccccc2)Sc2ccccc21 | -111% (active)
71 | CCOc1ccc(N2C(=O)CC(N(O)c3ccccc3)C2=O)cc1 (stereo not given) | -65% (active)
72 | CC(=O)N1CCC(C(=O)Nc2nc(-c3ccccc3)ns2)CC1 | -82.9% (active)
73 | CCC(CC)c1nnc(NC(=O)/C=C/c2ccco2)s1 | -153% (active)
74 | CSc1nc(-c2ccccc2)nc(C(Cl)Cl)n1 | 114%
75 | N#CC(=C1SC=CS1)c1nc(-c2ccccc2)cs1 | -305% (active)
76 | CNC(=S)N/N=C/c1ccc(N2CCOCC2)s1 | -100% (active)
77 | c1ccc(-c2nccc(-c3ccc(-n4cnc5ccccc54)cc3)n2)nc1 | -88% (active)
78 | O=C(c1ccc(F)cc1)n1c(=S)nc2ccccn21 | -171% (active)
79 | CC(=O)c1cc(C#N)c(SCC(=O)C(C)(C)C)nc1C | -148% (active)
80 | Cc1ccc(C(=O)NNC(=O)c2cccs2)cc1 | -65.9% (active)
81 | O=C(COC(=O)c1cccc(Br)c1)Nc1cccc2c1C(=O)c1ccccc1C2=O | -79% (active)

Row | Structure (SMILES) | activity score
82 | O=C(NCCOc1cccnc1)c1ccc(OC2CCN(Cc3ccccn3)CC2)cc1 | 95.3%
83 | Cc1ccc(O)c(-c2cc(C(=O)NCc3ccccc3)[nH]n2)c1 | -148% (active)
84 | Cn1c(=NC(=O)c2ccco2)sc2cccc(F)c21 | -151% (active)
85 | CSc1ccccc1-c1nnc(-c2ccc(Cl)cc2)o1 | -146% (active)
86 | CCCOc1cccc(C(=O)Nc2nnn(CCC)n2)c1 | -87.6% (active)
87 | Cc1ccc(Oc2nc(-c3ccccn3)nc3ccccc23)cc1 | -92.6% (active)
88 | CSC(=S)N/N=C/c1c[nH]c2ccccc12 | -107% (active)
89 | O=C(CN1C(=O)S/C(=C\c2ccccc2Cl)C1=O)NC1C=CS(=O)(=O)C1 (stereo not given) | -83.8% (active)
90 | CN(C)c1ccc(-c2nnc(-c3cccnc3)o2)cc1 | -195% (active)
91 | COc1ccccc1OCC(=O)O/N=C(\N)c1ccccn1 | -121% (active)
92 | COc1ccc(C(=O)CC(=O)c2ccc(C)cc2)c(O)c1 | -96.9% (active)
93 | O=C(/C=C/c1ccco1)Nc1ccc(Oc2ccccc2)cc1 | -217% (active)
94 | CC(=O)Nc1cccc(-c2cnc3ccccc3n2)c1 | -207% (active)
95 | Cc1ccc(NC(=O)Nc2nnc(-c3ccncc3)s2)cc1 | -68% (active)
96 | Cc1ccsc1C(=O)OCC(=O)c1cc(C)n(CC2CCCO2)c1C (stereo not given) | 79.6%
97 | CCOC(=O)c1c(C)[nH]c(C2=NNC(=NC(C)COC)SC2)c1C (stereo not given) | -98.9% (active)
98 | COC(=O)c1sccc1NC(=S)Nc1ccc(C)cc1 | -77.8% (active)
99 | CC(C)(C)C(=O)Nc1ccc(C(=O)N/N=C/c2ccccc2OC(=O)c2ccc(Cl)cc2Cl)cc1 | 65.2%
100 | CC(C)Cc1cc(C(=O)Nc2cc(Br)ccc2O)no1 | -135% (active)
101 | Cc1ccc(C(=O)Nc2nc3ccc(Cl)cc3s2)o1 | -183% (active)
102 | CN(C)S(=O)(=O)N1CCC(Oc2cccc(C(=O)NCCCC3CCCC3)c2)CC1 | -70.6% (active)
103 | O=C(Nc1ccc(OC(F)(F)F)cc1)c1ccc2c(c1)no[n+]2[O-] | -72.3% (active)
104 | O=C(CSc1ccccn1)Nc1nc2c(ccc3ccccc32)s1 | -63.2% (active)
105 | COc1ccc(C)c(Cn2c(-c3nonc3N)nc3ccccc32)c1 | 76.2%
